Measured values published in PubChem BioAssay (NCI).
The panel holds about 83,000 compounds, 20% with a hit somewhere; the sample as a whole holds those more often.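 The test compound was applied at a single concentration to cells in 96-well plates for 48 hours, and percent growth was recorded.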 Activity calls are given as the source filed them. Rule for the calls: active = growth percent below 10; inactive = the rest.

Tests used:
Assay in all cases: NCI-60 one-dose screen, 48 h (100 = growth as untreated, 0 = no growth, -100 = all killed)
SR leukemia = conditions: 10 µM unless noted
OVCAR-8 ovarian = conditions: 10 µM unless noted
OVCAR-5 ovarian = conditions: 10 µM unless noted
OVCAR-4 ovarian = conditions: 10 µM unless noted
SK-OV-3 ovarian = conditions: 10 µM unless noted
IGROV1 ovarian = conditions: 10 µM unless noted
OVCAR-3 ovarian = conditions: 10 µM unless noted
NCI/ADR-RES ovarian = conditions: 10 µM unless noted
T-47D breast = conditions: 10 µM unless noted
BT-549 breast = conditions: 10 µM unless noted
MDA-MB-435 melanoma = conditions: 10 µM unless noted
SW-620 colon = conditions: 10 µM unless noted
MCF7 breast = conditions: 10 µM unless noted
HCT-116 colon = conditions: 10 µM unless noted
HCC-2998 colon = conditions: 10 µM
HS 578T breast = conditions: 10 µM
KM12 colon = conditions: 10 µM unless noted

Measured: growth

CO[C@H]1C[C@@H]2CC[C@@H](C)[C@@](O)(O2)C(=O)C(=O)N2CCCC[C@H]2C(=O)O[C@H]([C@H](C)C[C@@H]2CC[C@@H](OP(C)(C)=O)[C@H](OC)C2)CC(=O)[C@H](C)/C=C(\C)[C@@H](O)[C@@H](OC)C(=O)[C@H](C)C[C@H](C)\C=C/C=C/C=C/1C
inactive: SR leukemia 13.1% | OVCAR-8 ovarian 34.3% | OVCAR-5 ovarian 60.7% | OVCAR-4 ovarian 28.6% | SK-OV-3 ovarian 12.2% | IGROV1 ovarian 24.4% | OVCAR-3 ovarian 59.7% | NCI/ADR-RES ovarian 51.4% | T-47D breast 11.5% | BT-549 breast 39.7% | MDA-MB-435 melanoma 56.7% | SW-620 colon 60.1% | MCF7 breast 30.5% | HCT-116 colon 65.1% | HCC-2998 colon 56.4%

Clc1ccc2c(NCCNc3nc(N4CCCC4)nc4ccccc34)ccnc2c1
inactive: OVCAR-5 ovarian 23.6% | HS 578T breast 19.9% | MCF7 breast 28.5% | KM12 colon 10.9%
active: SR leukemia -22.6% | OVCAR-8 ovarian 3.61% | OVCAR-4 ovarian -7.19% | SK-OV-3 ovarian -63.3% | IGROV1 ovarian 3.56% | OVCAR-3 ovarian -65.8% | T-47D breast -14% | BT-549 breast -11.3% | MDA-MB-435 melanoma -41.3% | SW-620 colon 5.27% | HCT-116 colon -63.6% | HCC-2998 colon 7.18%

COc1cc2ncnc(Oc3cccc(NC(=O)Nc4cc(C(C)(C)C(F)(F)F)on4)c3)c2cc1OC
active: SK-OV-3 ovarian -26.5% | IGROV1 ovarian -11.1% | T-47D breast 9.47%
inactive: SR leukemia 28.5% | OVCAR-8 ovarian 25.1% | OVCAR-4 ovarian 36.3% | OVCAR-3 ovarian 50.4% | NCI/ADR-RES ovarian 23.9% | BT-549 breast 37.4% | MDA-MB-435 melanoma 13.3% | SW-620 colon 27.4% | MCF7 breast 37.8% | HCT-116 colon 10.8% | HCC-2998 colon 52.8% | KM12 colon 42.4%

CNc1ncc2cc(-c3cc(NC(=O)NCCC(C)(C)C)c(F)cc3C)c(C)nc2n1
inactive: SR leukemia 17.7% | OVCAR-4 ovarian 33.2% | OVCAR-3 ovarian 54.5% | NCI/ADR-RES ovarian 24.7% | BT-549 breast 30.5% | SW-620 colon 17.5% | MCF7 breast 45.7% | KM12 colon 18.2%
active: OVCAR-5 ovarian 6.28% | SK-OV-3 ovarian -26% | IGROV1 ovarian -10.2% | T-47D breast -2% | MDA-MB-435 melanoma 9.76% | HCT-116 colon 4.36%

COc1c(OCCCN2CCOCC2)ccc2c3n(c(=NC(=O)c4cnc(N)nc4)nc12)CCN3
inactive: OVCAR-8 ovarian 15.7% | OVCAR-5 ovarian 14% | NCI/ADR-RES ovarian 22.7% | SW-620 colon 20.5% | MCF7 breast 11.9% | HCT-116 colon 13.8%
active: SR leukemia 5.24% | OVCAR-4 ovarian 7.97% | SK-OV-3 ovarian -31.8% | IGROV1 ovarian -22% | OVCAR-3 ovarian 4.64% | T-47D breast -24% | BT-549 breast -5.84% | MDA-MB-435 melanoma 4.22% | HCC-2998 colon -15.7% | KM12 colon -2.1%

O=C1NC(=O)C(c2cnc3ccccn23)=C1c1cn2c3c(cc(F)cc13)CN(C(=O)N1CCCCC1)CC2
inactive: SR leukemia 10% | OVCAR-8 ovarian 19.7% | OVCAR-5 ovarian 102% | OVCAR-4 ovarian 38.7% | SK-OV-3 ovarian 39.4% | IGROV1 ovarian 53.3% | OVCAR-3 ovarian 52.8% | NCI/ADR-RES ovarian 74.4% | T-47D breast 33.8% | BT-549 breast 61.1% | MDA-MB-435 melanoma 51.2% | SW-620 colon 59.6% | MCF7 breast 35.2% | HCT-116 colon 17.1% | KM12 colon 46.2%

Cc1cc(Nc2ncc(Cl)c(Nc3ccccc3S(=O)(=O)C(C)C)n2)c(OC(C)C)cc1C1CCNCC1
active: SR leukemia -44.7% | OVCAR-8 ovarian -67.2% | OVCAR-5 ovarian -96.6% | OVCAR-4 ovarian -89.2% | SK-OV-3 ovarian -32.2% | IGROV1 ovarian -72.2% | OVCAR-3 ovarian -96.4% | NCI/ADR-RES ovarian -60.6% | T-47D breast -77.7% | BT-549 breast -78.4% | MDA-MB-435 melanoma -100% | SW-620 colon -92.7% | MCF7 breast -73.7% | HCT-116 colon -97.5% | HCC-2998 colon -93% | KM12 colon -95.8%

Cn1ncc(Cl)c1-c1cc(C(=O)N[C@H](CN)Cc2ccc(F)c(F)c2)oc1Cl
active: SR leukemia -10.6% | OVCAR-8 ovarian -38.4% | OVCAR-5 ovarian 5.81% | SK-OV-3 ovarian -41.6% | IGROV1 ovarian -23.8% | NCI/ADR-RES ovarian 8.92% | T-47D breast -50.7% | BT-549 breast -66.4% | MDA-MB-435 melanoma -59.8% | MCF7 breast -28.5% | HCT-116 colon -28.3% | HCC-2998 colon -89.9% | KM12 colon -39.2%
inactive: OVCAR-4 ovarian 24.8% | OVCAR-3 ovarian 18.2% | SW-620 colon 27.9%

Nc1cc2c(cc1Br)-c1c(C(=O)O)cccc1C2O (centres undefined)
inactive: SR leukemia 109% | OVCAR-8 ovarian 107% | OVCAR-5 ovarian 102% | OVCAR-4 ovarian 103% | SK-OV-3 ovarian 110% | IGROV1 ovarian 98.6% | OVCAR-3 ovarian 147% | T-47D breast 105% | BT-549 breast 114% | MDA-MB-435 melanoma 105% | SW-620 colon 110% | MCF7 breast 95.4% | HCT-116 colon 96.4% | HCC-2998 colon 112% | KM12 colon 99.3%

CCN(CCN(C)C)C(=O)CNCc1cc(C(N)=O)ccn1
inactive: SR leukemia 93% | OVCAR-8 ovarian 89.9% | OVCAR-5 ovarian 101% | OVCAR-4 ovarian 109% | SK-OV-3 ovarian 96.4% | IGROV1 ovarian 109% | OVCAR-3 ovarian 119% | HS 578T breast 108% | T-47D breast 104% | BT-549 breast 102% | MDA-MB-435 melanoma 110% | SW-620 colon 109% | MCF7 breast 96.1% | HCT-116 colon 94.4% | HCC-2998 colon 94.2% | KM12 colon 101%

O=C(NOCCO)c1ccc2cncn2c1Nc1ccc(I)cc1F
inactive: SR leukemia 56.9% | OVCAR-8 ovarian 58.6% | OVCAR-5 ovarian 19.3% | OVCAR-4 ovarian 70.8% | SK-OV-3 ovarian 49% | IGROV1 ovarian 26.2% | OVCAR-3 ovarian 102% | NCI/ADR-RES ovarian 71.8% | T-47D breast 83.4% | BT-549 breast 88.8% | MDA-MB-435 melanoma 47.4% | SW-620 colon 24.6% | MCF7 breast 96.2% | HCT-116 colon 15.1% | KM12 colon 28.6%
